Assay results from the supplement of paper PMC11732987, “Enantioselective OTUD7B fragment discovery through chemoproteomics screening and high-throughput optimisation” (Communications Chemistry, 2025).

Experiments:
Assay in all cases: log2 ratio of Biotin-Ahx-Ub-VS probe labelling (fragment/DMSO); higher = less target engagement (more negative = stronger competition), active = hit call of the paper (q ≤ 0.05, log2 ratio ≤ -1)
Details in all cases: compound concentration: 200 uM; treatment time: 3 h
USP19 = target: T1, USP19 (UniProt O94966)
T1 sequence (whole entry): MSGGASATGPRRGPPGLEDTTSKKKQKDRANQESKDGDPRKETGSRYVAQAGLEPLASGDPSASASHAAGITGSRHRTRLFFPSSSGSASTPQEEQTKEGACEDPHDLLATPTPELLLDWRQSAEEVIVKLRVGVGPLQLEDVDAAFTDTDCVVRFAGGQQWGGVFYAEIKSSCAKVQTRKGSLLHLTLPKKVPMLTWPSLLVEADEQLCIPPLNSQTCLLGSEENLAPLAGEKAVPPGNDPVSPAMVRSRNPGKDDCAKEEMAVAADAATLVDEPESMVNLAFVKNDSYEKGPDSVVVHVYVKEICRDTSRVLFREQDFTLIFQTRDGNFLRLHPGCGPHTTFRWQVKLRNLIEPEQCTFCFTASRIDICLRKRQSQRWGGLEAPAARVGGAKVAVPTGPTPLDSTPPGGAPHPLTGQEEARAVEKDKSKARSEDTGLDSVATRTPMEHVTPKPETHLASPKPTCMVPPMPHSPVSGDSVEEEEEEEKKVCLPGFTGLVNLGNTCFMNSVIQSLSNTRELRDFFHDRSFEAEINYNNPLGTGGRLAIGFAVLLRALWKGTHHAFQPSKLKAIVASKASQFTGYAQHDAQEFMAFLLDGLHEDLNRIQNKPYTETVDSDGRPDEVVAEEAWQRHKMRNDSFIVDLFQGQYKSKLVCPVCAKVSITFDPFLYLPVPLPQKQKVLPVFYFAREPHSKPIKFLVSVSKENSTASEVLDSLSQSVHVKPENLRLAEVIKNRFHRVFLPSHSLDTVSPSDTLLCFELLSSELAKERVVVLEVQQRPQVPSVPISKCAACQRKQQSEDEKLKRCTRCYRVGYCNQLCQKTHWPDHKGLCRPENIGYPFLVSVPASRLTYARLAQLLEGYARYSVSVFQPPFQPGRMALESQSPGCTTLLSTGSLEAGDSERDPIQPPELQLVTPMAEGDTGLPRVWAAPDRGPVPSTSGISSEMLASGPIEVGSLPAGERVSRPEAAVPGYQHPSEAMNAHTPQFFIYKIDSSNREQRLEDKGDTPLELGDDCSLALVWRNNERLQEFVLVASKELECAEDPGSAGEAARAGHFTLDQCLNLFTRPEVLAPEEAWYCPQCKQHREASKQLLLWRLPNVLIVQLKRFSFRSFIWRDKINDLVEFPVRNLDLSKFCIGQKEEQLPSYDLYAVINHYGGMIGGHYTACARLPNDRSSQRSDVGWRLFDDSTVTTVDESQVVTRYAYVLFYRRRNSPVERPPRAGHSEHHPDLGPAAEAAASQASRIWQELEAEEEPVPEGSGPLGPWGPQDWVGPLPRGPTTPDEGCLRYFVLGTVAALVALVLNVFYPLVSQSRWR
Method in brief: (§1)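 Each value is an average log2 ratio of fragment to vehicle, tested by unpaired t-test. The underlying Spectronaut label-free quantities were global-median-normalised, and only proteins with ≥2 unique peptides were included. Triplicate HEK293T lysate samples (495 µg) were exposed to fragment at 200 µM or vehicle for 3 h, then to Biotin-Ahx-Ub-VS at 0.5 µM final for 1 h, before NeutrAvidin enrichment of labelled DUBs, LysC and trypsin digestion, and diaPASEF LC-MS/MS.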

USP24 = USP24 (UniProt Q9UPU5)
Method in brief: as §1

USP25 = target: T2, USP25 (UniProt Q9UHP3)
T2 sequence (whole entry): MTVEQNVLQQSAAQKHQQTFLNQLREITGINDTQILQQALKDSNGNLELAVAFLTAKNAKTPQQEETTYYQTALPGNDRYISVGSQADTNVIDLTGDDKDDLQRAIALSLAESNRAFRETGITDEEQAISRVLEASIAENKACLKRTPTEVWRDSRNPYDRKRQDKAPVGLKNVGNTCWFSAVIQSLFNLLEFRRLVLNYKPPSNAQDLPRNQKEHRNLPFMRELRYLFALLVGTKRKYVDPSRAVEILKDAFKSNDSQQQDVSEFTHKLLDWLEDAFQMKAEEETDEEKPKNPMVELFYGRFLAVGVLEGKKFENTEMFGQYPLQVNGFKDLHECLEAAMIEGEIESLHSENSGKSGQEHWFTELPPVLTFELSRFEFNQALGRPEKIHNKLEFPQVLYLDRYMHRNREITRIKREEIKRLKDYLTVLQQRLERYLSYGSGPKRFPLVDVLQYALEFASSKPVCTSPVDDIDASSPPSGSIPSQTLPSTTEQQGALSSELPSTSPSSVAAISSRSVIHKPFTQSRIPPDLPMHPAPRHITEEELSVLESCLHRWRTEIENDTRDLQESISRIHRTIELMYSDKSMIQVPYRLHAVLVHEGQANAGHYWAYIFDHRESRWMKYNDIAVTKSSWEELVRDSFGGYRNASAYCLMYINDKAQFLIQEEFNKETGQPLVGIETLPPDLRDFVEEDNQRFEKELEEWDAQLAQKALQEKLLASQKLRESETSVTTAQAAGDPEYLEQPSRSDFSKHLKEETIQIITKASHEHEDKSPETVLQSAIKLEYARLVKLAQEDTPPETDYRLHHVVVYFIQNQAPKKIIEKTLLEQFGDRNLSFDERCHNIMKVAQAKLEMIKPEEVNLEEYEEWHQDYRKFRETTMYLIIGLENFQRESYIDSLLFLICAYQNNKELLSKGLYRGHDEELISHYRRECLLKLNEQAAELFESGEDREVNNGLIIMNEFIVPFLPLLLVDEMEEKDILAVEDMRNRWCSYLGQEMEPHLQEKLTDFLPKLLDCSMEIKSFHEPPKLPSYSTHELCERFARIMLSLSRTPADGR
Method in brief: as §1

USP28 = target: T3, USP28 (UniProt Q96RU2)
T3 sequence (whole entry): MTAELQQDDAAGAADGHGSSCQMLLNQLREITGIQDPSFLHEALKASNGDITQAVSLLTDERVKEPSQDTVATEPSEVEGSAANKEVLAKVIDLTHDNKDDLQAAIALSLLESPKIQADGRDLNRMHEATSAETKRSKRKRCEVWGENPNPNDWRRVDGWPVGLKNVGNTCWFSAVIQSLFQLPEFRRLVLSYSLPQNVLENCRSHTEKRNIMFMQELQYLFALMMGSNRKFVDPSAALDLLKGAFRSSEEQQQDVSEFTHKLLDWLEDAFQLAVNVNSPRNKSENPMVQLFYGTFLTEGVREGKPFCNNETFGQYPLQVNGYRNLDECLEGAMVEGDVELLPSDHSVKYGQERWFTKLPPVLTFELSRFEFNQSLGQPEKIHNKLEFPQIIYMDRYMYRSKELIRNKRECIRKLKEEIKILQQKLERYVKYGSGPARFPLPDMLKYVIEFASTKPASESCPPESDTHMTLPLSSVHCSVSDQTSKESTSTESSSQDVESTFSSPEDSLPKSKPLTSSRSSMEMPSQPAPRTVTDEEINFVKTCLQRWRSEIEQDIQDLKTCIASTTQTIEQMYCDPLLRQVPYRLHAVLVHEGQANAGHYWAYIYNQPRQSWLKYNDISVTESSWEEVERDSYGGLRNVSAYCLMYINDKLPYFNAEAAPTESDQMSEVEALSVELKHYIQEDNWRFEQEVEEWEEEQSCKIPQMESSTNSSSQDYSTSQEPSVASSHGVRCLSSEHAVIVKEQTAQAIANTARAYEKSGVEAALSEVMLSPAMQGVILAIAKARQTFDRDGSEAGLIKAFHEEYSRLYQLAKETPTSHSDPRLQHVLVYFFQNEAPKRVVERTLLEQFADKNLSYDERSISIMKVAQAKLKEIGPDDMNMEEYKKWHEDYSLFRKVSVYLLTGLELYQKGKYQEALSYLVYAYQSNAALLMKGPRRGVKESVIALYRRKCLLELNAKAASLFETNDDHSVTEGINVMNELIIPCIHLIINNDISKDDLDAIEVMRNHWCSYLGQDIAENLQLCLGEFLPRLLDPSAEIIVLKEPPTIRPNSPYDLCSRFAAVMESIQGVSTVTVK
Method in brief: as §1

Measured: log2 ratio of Biotin-Ahx-Ub-VS probe labelling

Chain of USP24 (Q9UPU5 whole entry): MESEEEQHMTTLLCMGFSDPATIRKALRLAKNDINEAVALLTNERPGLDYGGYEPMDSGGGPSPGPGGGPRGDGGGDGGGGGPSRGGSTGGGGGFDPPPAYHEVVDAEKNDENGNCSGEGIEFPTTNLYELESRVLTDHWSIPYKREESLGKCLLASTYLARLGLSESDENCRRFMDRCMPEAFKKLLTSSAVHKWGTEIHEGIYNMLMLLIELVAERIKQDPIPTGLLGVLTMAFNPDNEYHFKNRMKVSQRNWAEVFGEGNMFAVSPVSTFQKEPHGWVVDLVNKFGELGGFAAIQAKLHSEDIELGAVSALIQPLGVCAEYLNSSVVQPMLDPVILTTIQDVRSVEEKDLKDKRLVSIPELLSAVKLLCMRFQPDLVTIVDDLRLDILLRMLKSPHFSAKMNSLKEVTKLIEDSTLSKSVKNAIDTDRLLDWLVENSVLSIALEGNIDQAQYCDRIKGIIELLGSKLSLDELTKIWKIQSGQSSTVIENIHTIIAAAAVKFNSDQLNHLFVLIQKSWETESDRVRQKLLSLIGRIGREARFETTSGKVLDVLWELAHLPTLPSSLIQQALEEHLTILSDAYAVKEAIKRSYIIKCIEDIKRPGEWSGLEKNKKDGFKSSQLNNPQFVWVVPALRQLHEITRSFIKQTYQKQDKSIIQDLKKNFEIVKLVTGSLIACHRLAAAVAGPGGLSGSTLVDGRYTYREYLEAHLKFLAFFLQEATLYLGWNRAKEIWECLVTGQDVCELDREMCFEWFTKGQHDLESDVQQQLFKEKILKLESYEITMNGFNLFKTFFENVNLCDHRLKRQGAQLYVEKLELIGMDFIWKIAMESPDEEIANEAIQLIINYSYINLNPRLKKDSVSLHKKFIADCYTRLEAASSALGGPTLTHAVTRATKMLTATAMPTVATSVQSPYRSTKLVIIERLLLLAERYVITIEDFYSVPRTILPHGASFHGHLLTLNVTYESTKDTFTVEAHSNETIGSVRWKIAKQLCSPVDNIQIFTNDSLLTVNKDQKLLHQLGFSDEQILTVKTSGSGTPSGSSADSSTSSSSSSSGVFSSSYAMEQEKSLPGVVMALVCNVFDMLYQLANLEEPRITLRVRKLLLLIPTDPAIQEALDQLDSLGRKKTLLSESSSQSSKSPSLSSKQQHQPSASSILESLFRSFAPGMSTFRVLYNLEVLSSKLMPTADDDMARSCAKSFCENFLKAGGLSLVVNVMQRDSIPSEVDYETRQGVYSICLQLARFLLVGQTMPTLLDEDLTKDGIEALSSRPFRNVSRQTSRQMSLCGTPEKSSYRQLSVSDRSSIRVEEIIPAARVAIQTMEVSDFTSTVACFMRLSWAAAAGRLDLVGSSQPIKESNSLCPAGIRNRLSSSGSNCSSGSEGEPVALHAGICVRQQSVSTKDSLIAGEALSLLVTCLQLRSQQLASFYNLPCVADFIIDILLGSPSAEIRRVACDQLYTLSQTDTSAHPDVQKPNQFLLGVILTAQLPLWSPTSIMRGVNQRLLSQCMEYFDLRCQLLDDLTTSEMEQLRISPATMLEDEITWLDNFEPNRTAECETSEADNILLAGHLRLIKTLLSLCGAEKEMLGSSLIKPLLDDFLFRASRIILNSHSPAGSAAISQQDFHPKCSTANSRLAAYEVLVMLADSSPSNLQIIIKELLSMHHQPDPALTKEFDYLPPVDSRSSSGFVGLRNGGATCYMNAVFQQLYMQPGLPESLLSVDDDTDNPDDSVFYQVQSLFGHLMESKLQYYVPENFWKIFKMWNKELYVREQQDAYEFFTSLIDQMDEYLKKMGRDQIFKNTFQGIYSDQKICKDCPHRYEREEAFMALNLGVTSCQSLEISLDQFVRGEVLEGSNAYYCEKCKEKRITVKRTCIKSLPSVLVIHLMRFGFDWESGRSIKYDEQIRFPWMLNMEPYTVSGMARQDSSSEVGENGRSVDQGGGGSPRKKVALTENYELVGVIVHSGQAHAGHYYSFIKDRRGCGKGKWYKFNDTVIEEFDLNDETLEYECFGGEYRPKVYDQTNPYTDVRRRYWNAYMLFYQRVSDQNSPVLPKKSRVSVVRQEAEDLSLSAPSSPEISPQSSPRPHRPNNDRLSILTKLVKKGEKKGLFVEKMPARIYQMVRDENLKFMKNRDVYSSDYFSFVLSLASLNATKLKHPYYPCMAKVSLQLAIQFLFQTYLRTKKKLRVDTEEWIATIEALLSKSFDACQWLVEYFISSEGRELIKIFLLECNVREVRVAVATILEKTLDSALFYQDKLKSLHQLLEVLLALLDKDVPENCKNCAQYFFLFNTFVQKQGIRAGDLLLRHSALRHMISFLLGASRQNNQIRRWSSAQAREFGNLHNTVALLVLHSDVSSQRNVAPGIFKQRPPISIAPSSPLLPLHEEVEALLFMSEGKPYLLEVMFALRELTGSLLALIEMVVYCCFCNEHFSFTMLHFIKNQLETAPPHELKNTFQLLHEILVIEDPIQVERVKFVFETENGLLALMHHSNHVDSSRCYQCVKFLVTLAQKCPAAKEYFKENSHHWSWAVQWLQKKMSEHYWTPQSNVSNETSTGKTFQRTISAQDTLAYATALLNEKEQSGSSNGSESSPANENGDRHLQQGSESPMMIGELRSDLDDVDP

CN(C)S(=O)(=O)c1ccccc1CNC(=O)CCl
inactive: USP19 0.0268 | USP24 -0.108 | USP25 -0.258 | USP28 -0.239
